Source: PubChem
Only some compounds are listed: those with a hit (about 12% of all), similar ones and a draw of the others.
RORgamma inh: inhibitors of mouse ROR gamma transcriptional activity. P51450. hit rate 5.4% among 310,000. Drosophila S2 Gal4-RORgamma UAS-luciferase reporter, 20 h. AID 2551. Potency, µM (doses to about 53.6 µM), actives largely listed as inhibitors; note: nearly all actives have a fitted effect of over 60% in size
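Read-out: Photinus luciferase luminescence; inhibitors lower reporter signal. Insect Schneider cells with Gal4-ROR gamma fusion under metallothionein promoter, UAS reporter; 700 uM final copper sulfate induction, 20 hr, ambient temperature.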
Sfp PPTase inh: blocks B. subtilis Sfp PPTase activity; Q9F4F7; Biochemical Sfp PPTase activity, qHTS; Potency, µM, most hits filed as inhibitors; hit rate 3.5% among 310,000; AID 1490;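 note: the enzyme is Sfp with the accession as filed and its product quenches rhodamine fluorescence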
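Fluorescence-quenching assay: 15 nM Sfp-PPTase preincubated 15 min at room temperature with compound, then 5 uM rhodamine-CoA and 12.5 uM BHQ-2-labelled YbbR peptide added. Fluorescence (ex 525/em 598 nm) read at start and after 30 min; difference gives rate.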
PLK1 PBD block: blocks phosphopeptide binding to human PLK1 polo-box domain | P53350 | Plk1 PBD binding of FITC phosphopeptide, fluorescence polarization | Potency, µM, hits mostly inhibitors | hit rate 2.8% among 360,000 | AID 720504; note: series mostly up to about 57 µM; nearly all actives have a fitted effect of over 65% in size
VP16 counter: counter-screen for ROR gamma inhibitors: Gal4-VP16 reporter; Drosophila S2 Gal4-VP16 UAS-luciferase, luminescence, 20 h; Potency, µM (series often up to 53.6 µM), hits mostly inhibitors; hit rate 3.5% among 310,000; AID 2546;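 note: Gal4-VP16 expression switched on by copper sulfate through the metallothionein promoter; nearly all actives have a fitted effect of over 50% in size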
ALDH1A1 inh: blocks purified human ALDH1A1 activity; P00352; Purified ALDH1A1, NADH fluorescence, propionaldehyde substrate; Potency, µM (titrated, usually from 75.3 µM), hits mostly inhibitors; hit rate 7.3% among 220,000; AID 1030; active = well fitted inhibition curve with a large enough effect, not every such curve was filed as active; inconclusive = small, poorly fitted or top-dose-only effect, or another doubt; inactive = no such curve, though single readings can be large or run the other way
Target sequence (P00352 whole entry, looked up): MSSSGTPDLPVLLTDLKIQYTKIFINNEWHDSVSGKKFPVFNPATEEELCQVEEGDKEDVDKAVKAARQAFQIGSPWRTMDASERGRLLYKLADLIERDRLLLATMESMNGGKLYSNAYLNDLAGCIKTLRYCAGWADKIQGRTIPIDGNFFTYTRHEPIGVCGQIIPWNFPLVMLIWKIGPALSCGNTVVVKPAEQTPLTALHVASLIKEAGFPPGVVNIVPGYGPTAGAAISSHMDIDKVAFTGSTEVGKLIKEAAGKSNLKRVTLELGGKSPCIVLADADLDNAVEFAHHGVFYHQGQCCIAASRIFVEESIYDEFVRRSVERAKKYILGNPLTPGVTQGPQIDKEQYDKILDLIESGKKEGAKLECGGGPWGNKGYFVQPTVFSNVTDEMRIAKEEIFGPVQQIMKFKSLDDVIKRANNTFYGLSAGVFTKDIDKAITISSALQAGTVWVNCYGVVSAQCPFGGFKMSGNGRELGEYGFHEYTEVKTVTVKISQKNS
Hits are given with their value; 0 = inactive; ? = inconclusive; - = not tested or not shown; [ ] = another dose, or the depositor's remark. Unless noted, calls come from the whole dose curve; as a rule, active = well fitted curve in the direction sought with a large enough effect; inconclusive = small, poorly fitted or top-dose-only effect, or another doubt; inactive = no such curve, though single readings can be large; an effect the other way counts as inactive or inconclusive.

SMILES	RORgamma inh	Sfp PPTase inh	PLK1 PBD block	VP16 counter	ALDH1A1 inh
CC(O)c1cccc2cc(C(O)CNC(C)(C)C)oc12 (stereo not given)	0	0	-	0	-
COc1ccc(C(=O)Nc2ccc(N3CCCC3)cc2)cc1	?	79µM	?	0	?
CC(CC(=O)Nc1ccc(F)cc1)S(=O)(=O)c1ccc2c(c1)NC(=O)CO2 (stereo not given)	0	0	0	0	-
CCCCN(C(=O)c1ccc2c(c1)OCO2)c1ccccc1	0	0	?	0	14µM
Clc1ccc(-c2csc(N3CCSCC3)n2)cc1	0	0	24µM	0	0
CCOC(=O)c1cc2c(OC)ccc(OC)c2n1CC(=O)c1ccccc1	0	0	0	0	-
C[C@@]12CCC(=O)C[C@@H]1CC(=O)[C@H]1[C@H]3CCC[C@]3(C)C(=O)C[C@@H]12 (tested in a mixture with another compound)	0	0	-	0	0
O=S(=O)(N/N=C1/CC(c2ccccc2)Oc2ccccc21)c1ccc(Br)cc1 (stereo not given)	?	0	0	0	22µM
Cc1cccc(NC(=O)C(c2ccccc2Cl)N2CCOCC2)c1 (stereo not given)	0	0	0	0	25µM
Cc1cccc(N2Cc3ccc(Br)cc3C2)c1	-	-	0	-	-
Cc1[nH]c2ccccc2c1C(=O)C(=O)NCc1nnnn1-c1ccc(F)c(F)c1	-	-	0	-	-
Cc1ccc2occ(/C=C/C(=O)c3ccccc3O)c(=O)c2c1	0	0	0	?	7.94µM
Cc1ccccc1NS(=O)(=O)c1ccc(C(=O)NCc2ccccc2CN2CCCC2)cc1	-	-	0	-	-
Cc1ccccc1C(=O)Nc1ccc(C(=O)N/N=C/c2ccccn2)cc1	0	0	0	0	-
O=C(CSc1nnc(CNC(=O)c2ccco2)o1)Nc1ccccc1F	0	39.8µM	21.2µM	0	-
Cc1nn(-c2ccccc2)cc1/C=N/NC(N)=S	2.51µM	0	0	4.47µM	-
O=C1C2CCCN2C(=S)N1c1ccccc1 (stereo not given)	0	0	13µM	0	-
O=C(NCCc1ccccn1)c1ccc(OC2CCN(CCc3ccccc3)CC2)cc1	0	0	0	0	-
CCCCNc1c(-c2cccnc2)nc2nc(C)cc(C)n12	-	-	0	-	-
O=C(NC1CC1)c1sc2ccccc2c1Cl	0	0	0	0	-
CNc1cccc(-c2cc(OC)ccc2OC)n1	-	-	0	-	-
COc1ccc(OC)c2sc(N(CCCN(C)C)C(=O)CCS(=O)(=O)c3ccccc3)nc12	-	-	7.5µM	-	-
COc1ccc(Cc2c3cc(OC)c(OC)cc3cc[n+]2C)cc1OC	0	79.4µM	?	0	-
N#C/C(=C\c1ccc(OC(=O)c2ccc(Cl)s2)cc1)c1nc2ccccc2[nH]1	0	0	0	0	0
CCOC(=O)C1(CCCc2ccccc2)CCN(C(=O)C(C)n2cncn2)CC1 (stereo not given)	0	0	0	0	7.08µM
SMILES	RORgamma inh	Sfp PPTase inh	PLK1 PBD block	VP16 counter	ALDH1A1 inh
C[C@H](c1ccccc1)N1C[C@H](COCc2ccccc2)Oc2cc(N3CCC[C@H]3C(N)=O)ccc2S1(=O)=O	-	-	0	-	-
COc1cc2[nH]c(=S)nc(NCc3cccs3)c2cc1OC	6.3µM	0	0	13µM	11µM
CC(=O)OCC1OC(C#Cc2ccc(Cl)cc2)C=CC1OC(C)=O (stereo not given)	0[10 µM]	0	-	0[10 µM]	0[13.5 µM]
CCNc1ncc2nc(-c3cc(F)cc(F)c3)c(=O)n(CCC#N)c2n1	0	0	-	0	?
COc1ccc(S(=O)(=O)N[C@@H](C)C(=O)OCC(=O)Nc2cc3oc4ccccc4c3cc2OC)cc1	?	0	0	15.8µM	?
COc1cccc(-c2nnc(NC(=O)c3ccc4ncsc4c3)o2)c1	0.562µM	0	0	0.562µM	?
COCc1cc(CN2CCCC2)c(O)c2ncccc12	10µM	0	0	8.9µM	0
CC(C)n1nc(C(=O)NNC(=O)c2ccncc2)c2ccccc2c1=O	-	-	0	-	-
CCOC(=O)c1c(NC(C)=O)sc2c(O)cccc12	0	0	0	0	0
Oc1ccccc1C=NC1=NN(c2cccc(C(F)(F)F)c2)CC1	?	0	0	0	22µM
CC(C)(C)NS(=O)(=O)c1ccc(CCC(=O)Nc2ccc3c(c2)OCCO3)cc1	0	0	0	0	4µM
O=C(NCCN1CCCC1)c1ccc(-n2c(=O)c(=O)[nH]c3ccccc32)cc1	-	-	-	-	0
CCCC[C@]12Cc3ccccc3C(O1)c1c(c3ccccc3oc1=O)O2	0[10 µM]	0	-	0[10 µM]	-
CCn1c(=O)cc(OCC(=O)N(C)C2CCCCC2)c2ccccc21	0	0	0	0	20µM
COc1ccccc1OCCC(=O)OCC(=O)NC(C)c1ccccc1 (stereo not given)	0	0	0	0	0
CC(=O)C1=CCC(c2ccccc2)N(Cc2ccccc2)C1 (stereo not given)	-	-	0	-	-
COCCNC(=O)CSc1nc2nn(-c3ccccc3)c(=O)c-2c2n1CCCCC2	0	0	24µM	0	0
CC(=O)Nc1ccc(C(=O)NC(CC(=O)O)c2ccc(Cl)cc2)cc1 (stereo not given)	0	0	0	0	0
O=C(CCc1nnc(-c2ccc3c(c2)OCO3)o1)NCCc1ccccc1F	0	0	11.9µM	0	-
CCCN1Cc2cccc(C(=O)NCc3ccc4c(c3)OCO4)c2C1=O	0	0	0	0	14µM
COc1ccc(C(=O)Nc2cc(C)nn2-c2nc3ccccc3[nH]2)c(OC)c1	2.24µM	0	0	3.98µM	0
Cn1c(=O)[nH]c(=O)c2c1nc(N1CCCCC1)n2C/C=N/NC(=O)c1cc(Br)ccc1O	12.6µM	0	0	?	-
Cc1ccc(NC(=O)CCNS(=O)(=O)c2cccc3nonc23)cc1	0	0	0	0	?
CCOC(=O)C(C)Sc1nc2c(c(=O)[nH]c(=O)n2C)n1Cc1ccc(Cl)cc1 (stereo not given)	0	?	21µM	0	18µM
CCN(C)C1CN(Cc2cn(Cc3cccc(C(F)(F)F)c3)nn2)S(=O)(=O)C1 (stereo not given)	-	-	0	-	-
SMILES	RORgamma inh	Sfp PPTase inh	PLK1 PBD block	VP16 counter	ALDH1A1 inh
OCCN1CCN(Cc2cc(Br)cc(Br)c2O)CC1	0	0	0	0	0
O=C(CCCOc1ccccc1)Nc1cccc(S(=O)(=O)N2CCCCCC2)c1	-	-	0	-	-
O=c1c2cc(NC(=S)N3CCC(N4CCCCC4)CC3)ccc2nc2n1CCCCC2	0	79µM	0	0	0
COc1ccc(CC(=O)NCc2ccc3c(c2)OCO3)cc1	0	0	24µM	0	?
c1ccc(-c2noc(CC3CCCCC3)n2)cc1	0	0	0	0	0
CCC1=NC(c2ccc(OC)cc2OC)N(O)C1(C)C (stereo not given)	0	0	0	0	8.91µM
Cc1cc(=O)oc2c1c(C)nn2-c1ccc(C(=O)OC(C)C)cc1	0	0	-	0	1.1µM
O=C(CCc1ccc(S(=O)(=O)N2CCOCC2)cc1)OCc1nc2ccccc2s1	0	0	0	0	7.9µM
Cc1ccc(-c2nc3ccccn3c2C=O)cc1	0	0	0	0	?
CCC1=C2CC[C@H]3C(=O)N(C)C(=O)[C@H]3[C@H]2[C@@]2(Cc3ccccc3)C(=NCC3CC3)OC(=O)N2C1=O	0	0	-	0	?
CCCCC/C=C\C[C@@H]1O[C@H]1C(O)/C=C\C/C=C\CCCC(=O)O (stereo not given in full)	0	0	-	0	0
COc1ccccc1-c1cc(C(F)(F)F)nc(S(C)(=O)=O)n1	4µM	0	?	7.1µM	0
CC(=O)NC1C(OCc2ccccc2)OC2COC(c3ccccc3)OC2C1OCC(=O)O (stereo not given)	0	0	21µM	0	0
